Results taken from PubChem BioAssay (Tox21).
Inconclusive results are not listed. Calls of active or inactive are those of the source. Unless noted, the call rests on the fitted dose curve; in most records, active means well fitted curve in the direction sought with a large enough effect in the repeat runs; inconclusive means weak or mixed curves; inactive means no such curve, though single readings can be large; an effect the other way counts as inactive or inconclusive.

Assays:
[1] = A CellTox Green Cytotoxicity Assay to monitor cytotoxicity in HEK293 cells - 16 hour (AID 1224888); further: nearly all actives have a fitted effect of over 35% in size
Procedure, shortened: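 Seeding of HEK293 cells together with cytotoxicity dye preceded a 5 h incubation at 37 C/5% CO2. Test compounds in DMSO were then added and fluorescence monitored across 40 h.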

[2] = qHTS RealTime-Glo MT Cell Viability Assay in HepG2 cells - 0 hour (AID 1224889); further: nearly all actives have a fitted effect of over 50% in size
Procedure, shortened: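 Luminescence read-out: viable HepG2 cells reduce a prosubstrate to a NanoLuc substrate, giving a signal proportional to live cell number. Reads taken at 0, 8, 16, 24, 32 and 40 h of compound exposure at 37 C.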

[3] = A CellTox Green Cytotoxicity Assay to monitor cytotoxicity in HepG2 cells - 8 hour (AID 1224890); further: nearly all actives have a fitted effect of over 45% in size
Procedure, shortened: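 Nonlytic assay: viable cells exclude the dye, so fluorescence scales with cell death. HepG2 at 600 cells/well, compounds added after 5 h, signal read across 40 h.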

[4] = qHTS assay to identify small molecule antagonists of the estrogen receptor alpha (ER-alpha) signaling pathway using the BG1 cell line in the presence of 0.1 nM 17-beta-estradiol - cell viability counter screen (AID 1259241); further: nearly all actives have a fitted effect of over 40% in size
Procedure, shortened: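 Measures cytotoxicity alongside the ER-alpha antagonist readout: VM7Luc4E2 cells, charcoal-stripped serum, 0.1 nM 17beta-estradiol final, 22 hr compound incubation at 37C, CellTiter-Fluor fluorescence.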

[5] = qHTS assay to identify small molecule antagonists of the androgen receptor (AR) signaling pathway using the MDA cell line in the presence of 0.5 nM R1881 - cell viability counter screen (AID 1259242); further: nearly all actives have a fitted effect of over 45% in size
Procedure, shortened: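 R1881 at 0.5 nM final stimulated MDA-kb2 cells during 16 hr compound treatment at 37C. Cytotoxicity read: CellTiter-Fluor fluorescence after 30 min.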

[6] = target: Estrogen receptor (Homo sapiens) (UniProt P03372); test: qHTS assay to identify small molecule antagonists of the estrogen receptor alpha (ER-alpha) signaling pathway using the BG1 cell line in the presence of 0.1 nM 17-beta-estradiol (AID 1259244); further: nearly all actives have a fitted effect of over 50% in size
Estrogen receptor (Homo sapiens), sequence (P03372 whole entry, looked up): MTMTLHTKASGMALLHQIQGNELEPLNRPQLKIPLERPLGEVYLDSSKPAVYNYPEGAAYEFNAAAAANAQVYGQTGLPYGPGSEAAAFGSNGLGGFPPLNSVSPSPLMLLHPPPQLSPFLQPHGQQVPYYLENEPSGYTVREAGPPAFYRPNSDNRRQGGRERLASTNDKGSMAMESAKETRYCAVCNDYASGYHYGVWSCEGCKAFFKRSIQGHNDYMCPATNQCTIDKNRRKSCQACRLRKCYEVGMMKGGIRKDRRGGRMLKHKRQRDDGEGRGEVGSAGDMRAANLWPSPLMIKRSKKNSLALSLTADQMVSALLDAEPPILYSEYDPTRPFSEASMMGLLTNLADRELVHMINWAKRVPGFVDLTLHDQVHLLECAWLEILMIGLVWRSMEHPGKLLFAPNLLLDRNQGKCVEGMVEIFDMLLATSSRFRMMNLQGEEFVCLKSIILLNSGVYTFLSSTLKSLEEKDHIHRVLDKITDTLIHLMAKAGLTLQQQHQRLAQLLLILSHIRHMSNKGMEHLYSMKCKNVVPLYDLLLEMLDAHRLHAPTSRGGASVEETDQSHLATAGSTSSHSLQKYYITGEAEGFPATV
Procedure, shortened: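 VM7Luc4E2; 4xERE-luciferase; 0.1 nM E2 final; 22 h co-incubation, 37C; ONE-Glo luminescence after 30 min at room temperature.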

[7] = qHTS assay to identify small molecule HDAC inhibitors (AID 1259364); further: potency means the concentration at half of the fitted maximal effect;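 further: wild-type HCT-116 cells with endogenous class I/II HDAC activity; nearly all actives have a fitted effect of over 45% in size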; on activity change, negative = inhibition: top concentration of the series differs between compounds
Procedure, shortened: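 Relative class I and II HDAC activity is taken from the luminogenic signal in HCT-116 cells, with compound exposure 2 hr and reagent development 30 min at room temperature.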

[8] = qHTS assay to identify small molecule HDAC inhibitors - cell viability counter screen (AID 1259365); further: series mostly up to about 92 µM; nearly all actives have a fitted effect of over 50% in size
Procedure, shortened: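 Following a 2hr exposure of overnight-plated wild-type HCT-116 cells to DMSO-delivered compounds, CellTiter-Glo was added and luminescence recorded after 30min at room temperature.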

[9] = qHTS assay to identify small molecule antagonists of the sonic hedgehog signaling (Shh) pathway - cell viability counter screen (AID 1259367); further: nearly all actives have a fitted effect of over 55% in size
Procedure, shortened: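 After a 4 hr settling period, 3T3 Gli1-Luc cells were treated with DMSO-dissolved chemicals and conditioned medium, kept 24 hr at 37C in 5% CO2, and assayed for viability by CellTiter-Fluor fluorescence following 1 hr reagent incubation.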

[10] = qHTS assay to identify small molecule agonists of the sonic hedgehog signaling (Shh) pathway (AID 1259368; calls by dose curve;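 further: NIH/3T3-derived 3T3Gli1-Luc cells carrying a stable Gli1-driven firefly luciferase reporter; series mostly up to about 92 µM; nearly all actives have a fitted effect of over 15% in size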)
Procedure, shortened: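 Mouse fibroblast (NIH/3T3) reporter cells with stably integrated Gli1-Luc were treated 24 hr with compound; firefly luciferase luminescence served as the read-out.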

[11] = qHTS assay to identify small molecule agonists of the androgen receptor (AR) signaling pathway in the presence of an antagonist - cell viability counter screen (AID 1259379);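 further: MDA-kb2 human breast cancer cells carrying an MMTV luciferase reporter; series mostly up to about 92 µM; nearly all actives have a fitted effect of over 25% in size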
Procedure, shortened: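 A CellTiter-Fluor read-out measured viability of MDA-kb2 reporter cells (MMTV promoter with AR and GR response elements). Treatment: nilutamide 3.0uM final with compounds at 15 concentrations, 16 hr, 37C, 0% CO2.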

[12] = qHTS assay to identify small molecule agonists of the estrogen receptor beta (ER-beta) signaling pathway - cell viability counter screen (AID 1259380); further: nearly all actives have a fitted effect of over 30% in size
Procedure, shortened: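 Cells used were ER-beta-UAS-bla HEK293T in medium with 2% charcoal-stripped FBS. They were treated for 16 hr at 37C. Viability came from CellTiter-Glo luminescence.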

[13] = qHTS assay to identify small molecule agonists of the sonic hedgehog signaling (Shh) pathway - cell viability counter screen (AID 1259366); further: nearly all actives have a fitted effect of over 50% in size
Procedure, shortened: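 After a 4hr attachment at 37C, NIH/3T3 cells bearing an integrated Gli1-driven luciferase reporter were dosed with compounds. Treatment lasted 24hr, with the final hour including CellTiter-Fluor for a fluorescence viability measurement.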

[14] = qHTS assay to identify small molecule antagonists of the sonic hedgehog signaling (Shh) pathway (AID 1259369; calls by dose curve; further: nearly all actives have a fitted effect of over 45% in size)
Procedure, shortened: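 Conditioned medium drives Shh signalling in 3T3Gli1-Luc cells; compounds in DMSO co-applied, 24hr at 37 C, then luciferase luminescence.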

[15] = qHTS RealTime-Glo MT Cell Viability Assay in HEK293 cells - 8 hour (AID 1224887)
Procedure, shortened: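 Tox21 screen in HEK293 using RealTime-Glo MT chemistry, with cells and reagent co-dispensed. Luminescence proportional to viable cell number was captured at intervals during 40 h compound exposure at 37 C.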

[16] = qHTS assay to identify small molecule phospholipidosis (PLD) inducers (AID 1259344; active means well fitted curve in the direction sought with a large enough effect; an effect the other way counts as inactive or inconclusive)
Procedure, shortened: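 HepG2 cells grown on collagen I take up LipidTOX Red while exposed to compound for 24 h; after fixation they are imaged at 20x and pit metrics are extracted.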

[17] = target: Estrogen receptor beta (Homo sapiens) (UniProt Q92731); test: qHTS assay to identify small molecule agonists of the estrogen receptor beta (ER-beta) signaling pathway (AID 1259377; active means well fitted activation curve with a large enough effect in the signal ratio in the repeat runs, not every such curve was filed as active; the % refers to the signal ratio)
Estrogen receptor beta (Homo sapiens), sequence (Q92731 whole entry, looked up): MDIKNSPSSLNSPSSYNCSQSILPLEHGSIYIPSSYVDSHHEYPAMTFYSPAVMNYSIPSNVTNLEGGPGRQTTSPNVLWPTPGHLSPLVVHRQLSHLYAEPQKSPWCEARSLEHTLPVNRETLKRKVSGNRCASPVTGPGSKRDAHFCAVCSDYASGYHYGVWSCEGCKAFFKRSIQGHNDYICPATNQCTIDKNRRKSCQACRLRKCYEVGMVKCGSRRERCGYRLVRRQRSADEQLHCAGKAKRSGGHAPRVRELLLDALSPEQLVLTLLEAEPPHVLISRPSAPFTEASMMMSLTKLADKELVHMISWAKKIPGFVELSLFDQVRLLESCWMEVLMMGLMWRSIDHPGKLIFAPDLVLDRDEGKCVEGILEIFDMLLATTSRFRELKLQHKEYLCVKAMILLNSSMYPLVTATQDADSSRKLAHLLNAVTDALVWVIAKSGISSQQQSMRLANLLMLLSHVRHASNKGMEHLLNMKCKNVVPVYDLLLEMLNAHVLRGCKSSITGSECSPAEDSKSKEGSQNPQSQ
Procedure, shortened: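 In HEK293T cells bearing a UAS-beta-lactamase reporter under ER-beta control, DMSO-delivered compounds were incubated for 16 hr at 37C. Activity was detected as fluorescence 2 hours after LiveBLAzer B/G FRET substrate addition.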

[18] = target: Estrogen receptor beta (Homo sapiens) (UniProt Q92731); test: qHTS assay to identify small molecule antagonists of the estrogen receptor beta (ER-beta) signaling pathway (AID 1259378; active means well fitted inhibition curve with a large enough effect in the signal ratio in the repeat runs, not every such curve was filed as active; the % refers to the signal ratio)
Procedure, shortened: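 ER-beta-UAS-bla HEK293T (GripTite) cells in 2% charcoal-stripped FBS medium were preincubated 6 hr at 37C, dosed with compound, then stimulated with 1 nM E2 (final) for 16 hr; beta-lactamase reporter read by B/G FRET fluorescence after 2 hr substrate loading.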
On the % scale 0 is the no-effect control and ±100 the full control effect.

O=C[O][Al]([O]C=O)[O]C=O
inactive: Potency [1] | Potency [2] | Potency [3] | outcome [4] | outcome [5] | outcome [6] | Potency [7] | outcome [8] | outcome [9] | outcome [10] | outcome [11] | outcome [12]

CCOC(CN1CCN(CC(C)C(=O)c2ccccc2)CC1)c1ccccc1 (configuration not stated)
inactive: activity change, negative = cytotoxicity [2] 0.232% [at 15.8 µM] | cytotoxicity increase [3] -9.59% [at 15.8 µM] | activity change, negative = cytotoxicity [4] -7.75% [at 19 µM] | viability change, negative = cytotoxic [5] -2.37% [at 19 µM] | activity change, negative = inhibition [7] 1.54% [at 19 µM] | activity change, negative = cytotoxicity [8] -3.08% [at 19 µM] | viability change, negative = cytotoxic [13] -6.98% [at 19 µM] | viability change, negative = cytotoxic [9] -0.0061% [at 19 µM] | activity change [10] 0.16% [at 18.9 µM] | activity change, negative = inhibition [14] -3.93% [at 19 µM] | activity change, negative = cytotoxicity [11] -6.08% [at 19 µM] | activity change, negative = cytotoxicity [12] -10.4% [at 19 µM]

c1ccc2c(CC3=NCCN3)cccc2c1
inactive: Potency [15] | Potency [2] | Potency [3] | outcome [4] | outcome [5] | outcome [16] | Potency [7] | outcome [8] | outcome [13] | outcome [9] | outcome [10] | outcome [11] | outcome [12]

CC(=O)OCC(=O)Nc1cc(C#N)cc(NC(=O)COC(C)=O)c1Cl
inactive: Potency [15] | Potency [3] | outcome [4] | outcome [5] | outcome [6] | PLD induction [16] -3.87% [at 7.66 µM] | Potency [7] | outcome [8] | outcome [13] | outcome [9] | outcome [10] | Potency [17] | Potency [18] | outcome [12]

CC1OCCC1=O (configuration not stated)
inactive: Potency [15] | outcome [4] | outcome [5] | outcome [6] | Potency [7] | outcome [8] | outcome [9] | outcome [10] | Potency [14] | Potency [17] | Potency [18] | outcome [11] | outcome [12]

C=CCSSCCC
inactive: Potency [1] | Potency [2] | Potency [3] | outcome [4] | outcome [5] | outcome [6] | Potency [7] | outcome [8] | outcome [13] | outcome [9] | outcome [10] | Potency [17] | outcome [11] | outcome [12]

O=C1CCC(=O)N1Cl
inactive: Potency [15] | Potency [3] | outcome [4] | outcome [5] | outcome [6] | Potency [7] | outcome [8] | outcome [13] | outcome [9] | outcome [10] | Potency [14] | Potency [17] | Potency [18] | outcome [11] | outcome [12]

CCC(C(=O)OCCN1CCOC(c2ccccc2)C1C)c1ccccc1 (configuration not stated)
inactive: Potency [1] | Potency [2] | Potency [3] | outcome [4] | outcome [5] | outcome [6] | Potency [7] | outcome [8] | outcome [13] | outcome [9] | outcome [10] | outcome [11] | outcome [12]

CN(C)CC/C=C1/c2ccccc2COc2ccc(CC(=O)O)cc21
inactive: Potency [3] | outcome [4] | outcome [5] | outcome [16] | Potency [7] | outcome [8] | outcome [13] | outcome [10] | Potency [17] | Potency [18] | outcome [11] | outcome [12]

[O]=[Mo](=[O])=[O]
inactive: activity change [1] -32.5% [at 15.8 µM, stronger effect = higher value] | activity change, negative = cytotoxicity [2] 1.95% [at 15.8 µM] | cytotoxicity increase [3] -8.17% [at 15.8 µM] | activity change, negative = cytotoxicity [4] 0.14% [at 19 µM] | viability change, negative = cytotoxic [5] 3.82% [at 19 µM] | activity change, negative = inhibition [6] 3.96% [at 19 µM] | activity change, negative = inhibition [7] 3.49% [at 19 µM] | activity change, negative = cytotoxicity [8] 3.01% [at 19 µM] | viability change, negative = cytotoxic [13] 1.33% [at 19 µM] | activity change [10] -1.33% [at 18.9 µM] | activation [17] -1.75% [at 19 µM] | activity change, negative = cytotoxicity [11] 2.34% [at 19 µM] | activity change, negative = cytotoxicity [12] 3.4% [at 19 µM]

CC(=O)Nc1ccc(OC(=O)c2ccccc2OC(C)=O)cc1
inactive: Potency [15] | Potency [3] | outcome [4] | outcome [5] | outcome [6] | outcome [16] | outcome [8] | outcome [13] | outcome [10] | outcome [12]
active: Potency [7] 23.7 µM

C=CC/C=C/C
inactive: Potency [15] | Potency [2] | outcome [4] | outcome [5] | outcome [6] | Potency [7] | outcome [8] | outcome [13] | outcome [9] | outcome [10] | Potency [14] | outcome [11] | outcome [12]

CC12CCC(C1)C(C)(C)C2O (configuration not stated)
inactive: Potency [15] | Potency [2] | outcome [4] | outcome [5] | outcome [6] | Potency [7] | outcome [8] | outcome [13] | outcome [9] | outcome [10] | Potency [14] | Potency [17] | Potency [18] | outcome [11] | outcome [12]

CC(=O)OC(C)=O
inactive: Potency [15] | Potency [3] | outcome [4] | outcome [5] | Potency [7] | outcome [8] | outcome [10] | Potency [14] | outcome [11] | outcome [12]

Nc1nnnn1-c1ccccc1
inactive: Potency [15] | outcome [4] | outcome [5] | outcome [6] | outcome [16] | Potency [7] | outcome [8] | outcome [13] | outcome [9] | outcome [10] | Potency [14] | Potency [18] | outcome [11] | outcome [12]

OCCN1CCOCC1
inactive: Potency [15] | Potency [2] | outcome [4] | outcome [5] | outcome [6] | Potency [7] | outcome [8] | outcome [13] | outcome [10] | Potency [14] | outcome [11] | outcome [12]

CC(O)COC(C)(C)C (configuration not stated)
inactive: Potency [15] | Potency [2] | Potency [3] | outcome [4] | outcome [5] | Potency [7] | outcome [8] | outcome [13] | outcome [10] | outcome [12]

NCC1(Cc2noc(=O)[nH]2)CCCCC1
inactive: Potency [15] | Potency [2] | outcome [4] | outcome [5] | outcome [6] | Potency [7] | outcome [8] | outcome [13] | outcome [10] | Potency [14] | Potency [17] | Potency [18] | outcome [12]

O=[N+]([O-])c1c(Cl)cc(Cl)cc1Cl
inactive: Potency [15] | Potency [2] | Potency [3] | outcome [4] | outcome [5] | Potency [7] | outcome [8] | outcome [9] | outcome [10] | Potency [14] | Potency [17] | outcome [11] | outcome [12]
